Laboratory results taken from the supplement of paper PMC12669032.
Values without a mark were called inactive.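 The calls were made as follows: active = AUC reduced over 20% with Padj below 0.05 in at least 2 of 3 replicates; inactive = otherwise.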

Assays:
Experiment in all cases: growth AUC relative to DMSO control (median of replicates) (fraction); higher = more growth (less inhibition), active = hit call of the paper
Settings in all cases: 20 µM; 24 h
[1] = system: Akkermansia muciniphila
Method in brief: (§1)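 Gut bacterial monocultures were grown anaerobically at 37 °C in mGAM, starting at OD600 0.05, with 20 µM compound (1% DMSO) in round-bottom 96-well plates under pierced gas-permeable seals. OD600 was read hourly for 24 h. Area under the growth curve (minimum OD set to 0) was normalised to the plate median of DMSO controls, or to row and column medians on the industrial chemical plate. The value is the median of three biological replicates grown on separate days.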

[2] = system: Bacteroides caccae
Method in brief: as §1

[3] = system: Bacteroides clarus
Method in brief: as §1

[4] = system: Bacteroides dorei
Method in brief: as §1

[5] = system: Bacteroides stercoris
Method in brief: as §1

[6] = system: Bacteroides thetaiotaomicron
Method in brief: as §1

[7] = system: Bacteroides uniformis
Method in brief: as §1

[8] = system: Bifidobacterium longum subsp. longum
Method in brief: as §1

[9] = system: Clostridium difficile
Method in brief: as §1

[10] = system: Collinsella aerofaciens
Method in brief: as §1

[11] = system: Coprococcus comes
Method in brief: as §1

[12] = system: Escherichia coli ED1a
Method in brief: as §1

[13] = system: Escherichia coli IAI1
Method in brief: as §1

[14] = system: Eubacterium rectale
Method in brief: as §1

[15] = system: Fusobacterium nucleatum subsp. animalis
Method in brief: as §1

[16] = system: Lactobacillus gasseri
Method in brief: as §1

[17] = system: Lactobacillus paracasei
Method in brief: as §1

[18] = system: Odoribacter splanchnicus
Method in brief: as §1

[19] = system: Parabacteroides distasonis
Method in brief: as §1

[20] = system: Parabacteroides merdae
Method in brief: as §1

Structure (SMILES)	growth AUC [1]	growth AUC [2]	growth AUC [3]	growth AUC [4]	growth AUC [5]	growth AUC [6]	growth AUC [7]	growth AUC [8]	growth AUC [9]	growth AUC [10]	growth AUC [11]	growth AUC [12]	growth AUC [13]	growth AUC [14]	growth AUC [15]	growth AUC [16]	growth AUC [17]	growth AUC [18]	growth AUC [19]	growth AUC [20]
BrCCBr	1.11	0.998	1.01	1.02	1.17	0.987	1	1.03	0.997	0.995	1.03	1.03	1.01	1.06	1.01	1.03	1	1.06	1.04	0.99
CNC(=O)Oc1cc(C)cc(C(C)C)c1	0.995	0.969	0.982	0.973	0.938	0.967	1.04	1.19	0.93	0.952	1.01	0.959	0.957	1.04	0.907	0.889	0.974	1.11	0.979	0.992
COC(=O)NCc1cc(/C(C)=N\OCc2cccc(C)n2)ccc1Cl	1.07	0.936	0.984	0.949	0.939	0.995	0.902	1.03	0.968	0.969	1.05	0.979	0.995	1.08	0.934	0.893	0.969	1	0.772	0.947
O=S(=O)(c1ccc(Cl)cc1)c1cc(Cl)c(Cl)cc1Cl	1.07	0.921	0.935	0.91	0.931	0.952	0.903	1.04	0.963	0.945	0.987	0.98	0.99	0.926	0.9	0.99	0.731	1.01	0.971	0.984
CCOP(=S)(OCC)SCSCC	1.1	0.955	0.991	0.969	0.942	0.997	0.986	1.01	1.01	1.01	0.985	0.987	0.956	1.17	0.99	0.97	0.952	0.984	0.921	0.947
CN/C(=N\[N+](=O)[O-])NCc1cnc(Cl)s1	0.906	0.93	1.02	1.03	1.17	1	1	1.03	0.979	0.988	1.01	1.02	1	1.07	1.09	0.959	1	1.02	0.965	0.975
O=C(Cc1ccccc1)N/C(=N\OCC1CC1)c1c(C(F)(F)F)ccc(F)c1F	1.23	0.936	0.965	0.945	0.852	0.959	0.912	0.975	0.957	0.915	1.01	0.983	0.972	1.03	0.937	0.842	0.946	0.911	0.612 (active)	0.877
CS(=O)(=O)NC(=O)c1cc(Oc2ccc(C(F)(F)F)cc2Cl)ccc1[N+](=O)[O-]	1.03	1.01	0.955	0.972	0.875	0.993	0.992	1.04	0.94	0.951	0.926	0.971	0.962	1.09	0.906	0.958	1.01	1.09	0.984	0.978
